Screens as filed in PubChem.
ssDAF-12 act – S. stercoralis DAF-12 nuclear receptor activators, primary screen, cell-based, luminescence, HEK293, GRIP1 co-expression, lit1-tk-luc. HEK293 ssDAF-12/GRIP1 lit1-tk-luc reporter; % of 3 µM dafachronic acid response. activation, % at 6.8 µM. 370,000 compounds, 1% hits;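 active = activation above the mean over all tested compounds plus 3 SD, cut at about 0.9% in these data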
DAX1 inh-1 – DAX1 (NR0B1) inhibitors on StAR promoter, primary screen, cell-based, luminescence, SF-1 (NR5A1), full-length DAX-1. HEK293T StAR-luciferase reporter, SF-1/DAX-1 repression relief. inhibition, % at 6.8 µM. 370,000 compounds, 1.1% hits;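 active = inhibition above the mean over all tested compounds plus 3 SD, cut at about 3.6% in these data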;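 also: higher inhibition means more luminescence from relief of DAX-1 repression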
DAX1 inh-2 – DAX1 (NR0B1) inhibitors, primary screen, cell-based, HEK293, Gal4-DAX1, luciferase luminescence; Nuclear receptor subfamily 0 group B member 1 (Homo sapiens), P51843; HEK293 Gal4-DAX1 luciferase reporter; inhibition, % at 6.75 µM; 340,000 compounds, 0.99% hits; AID 504766, 2011;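 active = inhibition above the mean over all tested compounds plus 3 SD, cut at about 4.2% in these data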;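 also: inhibition shows as a rise in luminescence from relieved DAX1 repression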
Target sequence (P51843 207-470 limits assumed): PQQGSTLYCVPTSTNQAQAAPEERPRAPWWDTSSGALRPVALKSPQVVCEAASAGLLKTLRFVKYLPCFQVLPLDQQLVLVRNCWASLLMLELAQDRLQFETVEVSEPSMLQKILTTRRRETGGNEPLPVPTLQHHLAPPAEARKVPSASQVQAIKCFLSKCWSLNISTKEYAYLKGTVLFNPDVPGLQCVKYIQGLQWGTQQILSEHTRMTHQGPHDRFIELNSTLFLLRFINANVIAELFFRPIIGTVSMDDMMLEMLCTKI
hgDAF-12 ag – H. glycines DAF-12 receptor agonists, primary screen, cell-based, luminescence, HEK293, GAL4 fusion, UAS-luciferase; Nuclear hormone receptor DAF-12 (Heterodera glycines), GAL4 fusion; AID 687014, 2013; HEK293 GAL4-hgDAF12 UAS-luciferase reporter, agonist luminescence; normalized to butyrate control; 370,000 compounds, 1.8% hits; activation, % at 6.8 µM;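 active = activation above a cutoff set at the mean of all screened compounds plus 3 SD, cut at about 10% in these data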
hcDAF12 agonist – H. contortus DAF-12 nuclear receptor activators, primary screen, cell-based, luminescence, HEK293, lit1-tk-luc reporter; AID 652067, 2013; 370,000 compounds, 1.4% hits; HEK293 hcDAF-12 lit1-tk-luc reporter; 0% DMSO, 100% Δ7-dafachronic acid; activation, % at 6.8 µM;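 active = activation above the mean of all tested compounds plus 3 SD, cut at about 5.5% in these data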
Large screens that a line does not name were inactive. An excerpt weighted towards active compounds, which were near 4.1% of everything screened.

O=c1cc(-c2cccc(Br)c2)oc2cccc(O)c12	hcDAF12 agonist 5.8
COC(C(=O)NNC(=O)Cc1ccc(Cl)cc1)c1ccccc1 (stereo unspecified)	DAX1 inh-2 4.3
O=C(CN1C(=O)CSCC1=O)Nc1ccc2c(c1)OCO2	none
Cc1cccc(NC(=O)c2onc3c2CCCC3)n1	DAX1 inh-1 4.1, hgDAF-12 ag 13
Cc1cccc2nc(=S)n(C(=O)c3ccco3)n12	DAX1 inh-2 4.6, hgDAF-12 ag 13.1
CCn1ncc(N(C)N)c(Cl)c1=O	ssDAF-12 act 1.1
CC(=O)N1CCCN(S(=O)(=O)c2ccc3c(c2)oc(=O)n3C)CC1	none (no result: DAX1 inh-2)
COc1cccc(/C=C/C(=O)OCC(=O)c2ccc(C)c(C)c2)c1OC	none
Nn1c(SCC(=O)Nc2ccc(Br)cn2)nnc1-c1n[nH]c2c1CCC2	none (no result: DAX1 inh-2)
CC(=O)c1ccc(NC(=O)C2CCCC2)cc1	DAX1 inh-2 6.0
C[C@H](CO)N1C[C@H](C)[C@@H](CN(C)S(=O)(=O)c2ccccc2)Oc2ccc(NC(=O)NC3CCCCC3)cc2C1=O	DAX1 inh-1 4.2
[O-]C(=C(C(=S)Nc1cccc2ccccc12)[n+]1ccccc1)c1ccc2c(c1)OCCO2	none (no result: ssDAF-12 act, DAX1 inh-1, hgDAF-12 ag, hcDAF12 agonist)
CC(=O)c1ccc(-c2[nH]c3ccccc3c2CCN2C(=O)c3ccccc3C2=O)cc1	none
Fc1cccc(C2NN=C(c3ccccc3)S2)c1 (stereo unspecified)	ssDAF-12 act 2.3, DAX1 inh-1 4.5, hgDAF-12 ag 28, hcDAF12 agonist 10
COCCCN1C(=O)[C@H](CC(=O)N2CCN(C(=O)c3ccco3)CC2)[C@]2(C(=O)OC)CCCCC=C12	none (no result: DAX1 inh-2)
CC1(C)CC2CC(C)(CN2C(=O)COC(=O)c2n[nH]c(=O)c3ccccc23)C1 (stereo unspecified)	DAX1 inh-2 4.4
CC(=O)NC(CC(=O)NC1CCCc2ccccc21)c1ccccc1 (stereo unspecified)	none
Cc1sc(NC(=O)c2ccccc2F)c(CN2CCCCC2)c1C	hcDAF12 agonist 6.2
Cc1ccnc(NC(c2ccsc2)c2ccc3ccc(C)nc3c2O)c1 (stereo unspecified)	DAX1 inh-2 4.9
O=C1CC(c2ccc(S(=O)(=O)NCCOc3ccccc3)cc2)CN1 (stereo unspecified)	none
O=C(c1ccccc1)n1ccc2ccc(-c3ccc4ccn(Cc5ccccc5)c4c3)cc21	hgDAF-12 ag 10.8 (no result: DAX1 inh-2)
Cc1ccccc1N=C1Nc2ccccc2N[C@]12C[C@H]1CCC(=O)N3CC[C@@H](C2)[C@@H]13	none
COc1ccc(-n2ncc3c(N4CCCCC4)ncnc32)cc1	none (no result: ssDAF-12 act, DAX1 inh-1, hgDAF-12 ag, hcDAF12 agonist)
O=C(Nc1ccccc1)Nc1ccccn1	none
O=C(c1cc(F)ccc1F)N(Cc1ccccn1)CC1CCCO1 (stereo unspecified)	none (no result: DAX1 inh-2)
COc1ccc2c(=O)c(-c3ccc4c(c3)OCO4)coc2c1	hgDAF-12 ag 17, hcDAF12 agonist 5.7
CCN(CC)S(=O)(=O)c1ccc(C2=NOC3(C2)N(C)c2ccccc2C3(C)C)cc1 (stereo unspecified)	none
CCC(C)(C)C(=O)Nc1nnc(CCc2ccccc2)s1	DAX1 inh-2 4.7, hgDAF-12 ag 10.5
COc1ccc(C(=O)CN2C(=O)COc3ccccc32)cc1	none
COc1cc(C(=O)NC2CCN(C)CC2)ccc1Nc1ncc2c(n1)N(C1CCCCC1)CCC(=O)N2C	none
NC(=O)C1CCN(C(=O)Nc2csc3ccccc23)CC1	ssDAF-12 act 1.0 (no result: DAX1 inh-2)
O=C(N=Nc1c(O)n(Cc2ccccc2)c2ccccc12)c1ccc(O)cc1	DAX1 inh-1 3.6, hcDAF12 agonist 6.0
O=c1c(-c2ccco2)nc2ccccc2n1C(c1ccccn1)c1nc2ccccc2[nH]1 (stereo unspecified)	ssDAF-12 act 1.1 (no result: DAX1 inh-2)
CN1CCCCC(NC(=O)c2ccc3ccccc3c2)C1=O (stereo unspecified)	hgDAF-12 ag 11 (no result: DAX1 inh-2)
C/C(=N\NC=O)c1ccncc1	DAX1 inh-2 5.0
c1cncc(-c2nc(-c3cccs3)cs2)c1	hcDAF12 agonist 6.2
O=C(Nc1ccc2c(c1)OCCO2)c1ccc(Cl)c([N+](=O)[O-])c1	hgDAF-12 ag 13
COc1cc(C=O)ccc1OCc1ccc(Cl)nc1	hgDAF-12 ag 11
Cc1nc(CNS(=O)(=O)c2ccc3c(c2)CCCC3)cs1	hcDAF12 agonist 5.9
N#CC(C#N)=C1SC(=Nc2ccccc2)C(=Nc2ccccc2)N1c1ccccc1	DAX1 inh-1 4.5
O=C(NCc1csc(-c2cccs2)n1)c1cccc(Cl)c1	DAX1 inh-2 4.4
COc1ccc(CCNC(=O)c2cc3c(C)nn(-c4ccccc4)c3s2)cc1OC	none (no result: DAX1 inh-2)
CCCCCCCCN1CN2Cc3ccc(C)cc3C2CS1(=O)=O (stereo unspecified)	none (no result: DAX1 inh-2)
O=C(CN(C(=O)c1csnn1)c1ccc(F)cc1)NCc1ccc2c(c1)OCO2	none
N#Cc1ccc(OC[C@@H](O)CN2CCC(C(O)(c3ccccc3)c3ccccc3)CC2)cc1	none (no result: DAX1 inh-2)
CC(C)N(c1nnc(N)s1)C(C)C	DAX1 inh-2 5.0
COc1cccc(/C=N/NC(=O)C[n+]2ccccc2)c1OC	ssDAF-12 act 2.3
COC(=O)c1[nH]c2c(c1C)C(=O)CCC2	none
Cc1nc2ccc(F)cc2cc1C(=O)NCC1CCCO1 (stereo unspecified)	hcDAF12 agonist 5.8
COCc1ccc(C(=O)N(C)CC2CCCN(CCc3ccc(OC)cc3)C2)o1 (stereo unspecified)	DAX1 inh-1 4.5
Cc1cccn2cc(CCNC(=O)c3ccc(Br)o3)nc12	ssDAF-12 act 1.3, hcDAF12 agonist 6.0
CC[C@@]1(c2ccc(C)cc2)C(=O)N(C(=O)OC)N1C(=O)OC	none (no result: DAX1 inh-2)
COc1ccc(/C=C/C(=O)c2ccc(OC)cc2OC)c(OC)c1	none
Cn1cnc(NCc2ccccc2)c1[N+](=O)[O-]	ssDAF-12 act 3.4 (no result: DAX1 inh-2)
Cc1cccc(-c2cccc3[nH]c4c(c23)CCN2C(=O)[C@H]3[C@H](C)ON(C)[C@H]3C[C@@H]42)c1	none (no result: DAX1 inh-2)
CN(C1CCCCC1)S(=O)(=O)c1ccc2c(c1)c(=O)c(C(=O)NCCCN1CCCC1)cn2C	DAX1 inh-2 4.9
Cc1cc(C)n(CCN(C)C(=O)CCc2nnc(CCC3CCCCC3)o2)n1	ssDAF-12 act 1.2, hgDAF-12 ag 11.9
CC1=C(C)NC(=S)SC1	hcDAF12 agonist 5.6
CC(=O)Nc1ccc(N2CCCCC2)cc1	none
COC(=O)C(NC(C)=O)(Nc1ccc(C)cn1)C(F)(F)F (stereo unspecified)	DAX1 inh-2 4.2
